In the library only some 3.3% were active in any assay of this set; here they are far more common.
Statin myotox sup – suppression of simvastatin myotoxicity. C2C12 myotubes + simvastatin, ATP luminescence, 48 h; scaled: DMSO 0, geranylgeraniol control 100. rescue of ATP level, % at 7.49 µM. 330,000 compounds, 0.78% hits;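 active = mean ATP rescue above about 67%, or every replicate alone reaching that limit, limit read from the data, passing the limit was not always enough; inconclusive = no clear call, values can overlap the other calls; inactive = mean under the limit and some replicate under it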;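 note: myotubes were challenged with 10 µM simvastatin during compound exposure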
esBAF inh – blocks esBAF chromatin remodeling in mouse ES cells; AID 602393; Bmi1-luciferase knock-in reporter, 24 h; 100% = twice the neutral-well signal; 350,000 compounds, 2% hits; reporter increase, % at 12.5 µM; in the data active = activation above about 40%; inconclusive = no clear call, values can overlap the other calls;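 note: a rise in the Bmi1 reporter signal indicates esBAF inhibition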
GAA850 FXN act – frataxin GAA850 promoter activation; HEK293 lucGAA850 FXN promoter luciferase reporter, 24 h; percent of 10 µM SAHA response; activation, % at 6 µM; 360,000 compounds, 0.56% hits; AID 540364;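 active = activation above the average of all compounds screened plus 3 SD, cutoff fixed separately per campaign, cut at about 7.5% in these data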
MITF TRPM1 HTS – activators of MITF-driven TRPM1 promoter activity in SK-MEL-5 cells | SK-MEL-5 TRPM1-promoter luciferase, 24 h; % of positive control, neutral wells = 0 | activation, % at 12.5 µM | 300,000 compounds, 0.75% hits | AID 588334;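 active = mean activation of at least 80% with every replicate also reaching 80%; inconclusive = mean reaches 80% but some replicate falls short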
Wnt bcat act – activators of Wnt/beta-catenin signaling; activation, % at 9.35 µM; 300,000 compounds, 1.2% hits; AID 743398; Wnt/beta-catenin reporter cell assay, activator, plate reader; in the data active = activation above about 30%, passing the limit was not always enough; inconclusive = no clear call, values can overlap the other calls
Large screens that a line does not name were inactive.

C/C(=N\NC(=O)c1cc(C(C)C)[nH]n1)c1ccncc1	none
C/C(=N\NC(=O)c1cc(C)[nH]n1)c1cccs1	Wnt bcat act 34.5
COC(=O)c1ccc(CN2CCCC(CNC(=O)Cc3ccc(OC)cc3)C2)cc1 (configuration not stated)	Wnt bcat act 35.8 (no result: MITF TRPM1 HTS)
N#C/C(=C\c1ccccn1)c1ccccn1	none
COc1ccc(-c2cnc3c(c2)C(=O)N([C@H](C)CO)C[C@H](C)[C@H](CN(C)C(=O)C2CCCCC2)O3)cc1	none (no result: GAA850 FXN act, MITF TRPM1 HTS, Wnt bcat act)
CC(=O)c1sc(NC(=O)c2oc3ccc(F)cc3c2C)nc1C	esBAF inh 50, Wnt bcat act 39
CC(C)c1ccc(NC(=O)C(c2ccccc2)N2CC(=O)Nc3ccccc32)cc1 (configuration not stated)	esBAF inh 65.8 (no result: MITF TRPM1 HTS)
C[C@@H]1CN([C@@H](C)CO)C(=O)Cc2cc(NS(=O)(=O)c3ccc(F)cc3)ccc2O[C@H]1CN(C)C(=O)Nc1ccc2c(c1)OCO2	none (no result: GAA850 FXN act, MITF TRPM1 HTS, Wnt bcat act)
Cn1c(O)c(C=Nc2ccc(Br)cc2)sc1=O	Wnt bcat act 60 (no result: Statin myotox sup, esBAF inh)
CC1CCN(C(=O)CCC(=O)N2CC(C)Oc3ccccc32)CC1 (configuration not stated)	none
COc1ccc(-c2cc3ccccc3oc2=O)cc1NC(=O)c1ccc([N+](=O)[O-])o1	Statin myotox sup inconclusive, esBAF inh 42 (no result: Wnt bcat act)
C[C@@H]1CN([C@H](C)CO)C(=O)c2cc(NC(=O)CCC(F)(F)F)ccc2O[C@H]1CN(C)C(=O)Nc1ccccc1	none (no result: GAA850 FXN act, MITF TRPM1 HTS, Wnt bcat act)
Cc1nc(-c2ccc(NC(=O)C3CCCCC3)cc2)cs1	esBAF inh 68.1 (no result: Wnt bcat act)
CN(C)S(=O)(=O)c1cccc(NC(=O)c2cc3ccccc3o2)c1	esBAF inh 50.3 (no result: MITF TRPM1 HTS, Wnt bcat act)
Cc1ccc2oc(C(=O)Nc3nnc(C)s3)c(C)c2c1	esBAF inh 65, Wnt bcat act 57
CCOC(=O)c1sc(NC(=O)CSc2nc3ccccc3o2)c(C(=O)OCC)c1C	none
COc1ccc(NC(=O)Nc2ccc3c(c2)C(=O)N([C@@H](C)CO)C[C@@H](C)[C@H](CN(C)C(=O)Nc2ccc(C(F)(F)F)cc2)OCCCC[C@H](C)O3)cc1	none (no result: Statin myotox sup, GAA850 FXN act, MITF TRPM1 HTS, Wnt bcat act)
COc1cccc(-c2nc(-c3cccs3)no2)c1	none
C[C@@H]1CN([C@@H](C)CO)C(=O)c2cc(-c3cncnc3)cnc2O[C@H]1CN(C)C(=O)Cc1cccnc1	none (no result: GAA850 FXN act, MITF TRPM1 HTS, Wnt bcat act)
C=CCn1c(N)c(C(=O)Nc2ccccc2OC)sc1=S	none (no result: Statin myotox sup)
Cn1c(/C(C#N)=C(\O)c2cc(Cl)sc2Cl)nc2ccccc21	none
O=C(CSc1nnc2ccccn12)N1CCc2ccccc2C1	esBAF inh 52.1 (no result: Wnt bcat act)
CC(=O)NCCn1c(SCc2cc(=O)n3cc(Cl)ccc3n2)nc2ccccc2c1=O	Statin myotox sup 75
CCN1CCN(C(=O)c2cc3cc4cc(OC)ccc4nc3s2)CC1	Statin myotox sup 73
Cc1cc(N(CCO)CCO)ccc1N=Nc1cc(F)ccc1F	esBAF inh 59.3
C[C@H](CO)N1C[C@H](C)[C@@H](CN(C)CC2CCOCC2)Oc2ncc(C3=CCCCC3)cc2C1=O	none (no result: GAA850 FXN act, MITF TRPM1 HTS, Wnt bcat act)
COc1ccc(CNC(=O)c2nc(S(=O)(=O)Cc3ccccc3)ncc2Cl)cc1	none
O=C(CSc1nnc2ccccn12)N1CCc2ccccc21	esBAF inh 52.8, Wnt bcat act 34.4
CCN(CC)CC(=O)NC1CC(C)(C)Cc2c1cnn2-c1ccc(F)cc1 (configuration not stated)	none
Nc1c(C(=O)Nc2ccc3c(c2)OCCO3)nnn1Cc1cccc(F)c1	esBAF inh 69, MITF TRPM1 HTS 115, Wnt bcat act inconclusive
Cc1noc(C)c1NC(=O)N(C)C[C@@H]1OCCCC[C@H](C)Oc2ccc(NC(=O)NC(C)C)cc2C(=O)N([C@@H](C)CO)C[C@@H]1C	none (no result: Statin myotox sup, GAA850 FXN act, MITF TRPM1 HTS, Wnt bcat act)
O=C(C1CCOCC1)N1C[C@H]2[C@@H](c3ccccc31)[C@@H](CO)N2C(=O)Cc1ccccc1	none (no result: GAA850 FXN act, MITF TRPM1 HTS, Wnt bcat act)
Cc1ccc(-c2ccc3c(c2)O[C@H](CN(C)C)[C@H](C)CN([C@@H](C)CO)S3(=O)=O)cc1	none (no result: GAA850 FXN act, MITF TRPM1 HTS, Wnt bcat act)
Cc1ccc(Sc2ncnc3onc(C)c23)cc1	Statin myotox sup 98 (no result: Wnt bcat act)
O=C(NCCCN1CCOCC1)[C@@H]1N[C@@H]2c3ccc(C4=CCCC4)c(=O)n3C[C@@H]2[C@H]1CO	none (no result: GAA850 FXN act, MITF TRPM1 HTS, Wnt bcat act)
C/C=C/c1ccc([C@@H]2[C@@H](CO)N(C(C)=O)[C@@H]2CN(C)C(=O)CN(C)C)cc1	none (no result: GAA850 FXN act, MITF TRPM1 HTS, Wnt bcat act)
CCCC(=O)Nc1ccc2c(c1)OC[C@@H](C)N(CC1CCCC1)C[C@@H](C)[C@@H](OC)CN(C)C2=O	none (no result: GAA850 FXN act, MITF TRPM1 HTS, Wnt bcat act)
CO[C@@H]1CN(C)C(=O)c2cc(NC(=O)Nc3c(C)noc3C)ccc2OC[C@@H](C)N(C)C[C@H]1C	none (no result: GAA850 FXN act, MITF TRPM1 HTS, Wnt bcat act)
C[C@H](CO)N1C[C@H](C)[C@@H](CN(C)Cc2ccncc2)Oc2ccc(NC(=O)NC3CCCCC3)cc2CC1=O	none (no result: GAA850 FXN act, MITF TRPM1 HTS, Wnt bcat act)
CCC(=O)Nc1ccc2c(c1)C(=O)N(C)[C@@H]1CC[C@@H](CC(=O)NCCc3ccncc3)O[C@@H]1CO2	none (no result: GAA850 FXN act, MITF TRPM1 HTS, Wnt bcat act)
CCN(C[C@@H]1[C@@H](c2ccc(-c3ccccc3)cc2)[C@H](CO)N1C(C)=O)C(C)=O	none (no result: GAA850 FXN act, MITF TRPM1 HTS, Wnt bcat act)
CC(=O)Nc1ccc(C(=O)COC(=O)c2ccco2)c(F)c1	esBAF inh 44
O=C(NCc1cn2ccsc2n1)c1cccc(C(F)(F)F)c1	none (no result: Wnt bcat act)
C[C@H]1CN([C@@H](C)CO)C(=O)c2cccc(NS(=O)(=O)c3ccccc3)c2O[C@@H]1CN(C)C(=O)Nc1ccc2c(c1)OCO2	esBAF inh 57 (no result: GAA850 FXN act, MITF TRPM1 HTS, Wnt bcat act)
O=c1[nH]c(-c2ccc(-c3cccc(Cl)c3)o2)nc2ccccc12	esBAF inh 57.8, MITF TRPM1 HTS 104.1, Wnt bcat act inconclusive
COc1ccc(C/C(C)=N/NC(=S)Nc2ccccc2)cc1	esBAF inh 60
COc1ccc(C#Cc2ccc3c(c2)O[C@H](CN(C)S(=O)(=O)c2ccccc2F)[C@@H](C)CN([C@@H](C)CO)S3(=O)=O)cc1	none (no result: GAA850 FXN act, MITF TRPM1 HTS, Wnt bcat act)
CC(C)c1ccc(NC(=O)C2CC3CCC2C3)cc1 (configuration not stated)	esBAF inh 57 (no result: MITF TRPM1 HTS)
COc1ccc(-c2nnc(SCCc3ccccc3)n2N)cc1	none
CN1c2ccc(-c3ccc(F)cc3)cc2[C@@H]2[C@@H](CCN2S(=O)(=O)c2ccc(F)cc2)[C@H]1CO	none (no result: GAA850 FXN act, MITF TRPM1 HTS, Wnt bcat act)
CCOC(=O)CSc1ccc(-c2nc3ccccc3[nH]2)cn1	none
CC(C)(C)n1ncc2c(=O)n(CC(=O)c3ccc(Cl)cc3)cnc21	esBAF inh 74.5 (no result: Wnt bcat act)
COc1cc2sc3ccc(-c4ccc(N(C)C)nc4)cc3c(=O)c2cc1OC	Wnt bcat act 43.6 (no result: Statin myotox sup, esBAF inh, GAA850 FXN act, MITF TRPM1 HTS)
COC(=O)c1ccc(NC(=O)C2CC3CCC2C3)cc1 (configuration not stated)	esBAF inh 47, MITF TRPM1 HTS 98
CSc1nc(N)nc(SCC(=O)c2ccc(C)cc2)c1C#N	esBAF inh 61 (no result: Wnt bcat act)
CN(C)CC(=O)N1[C@@H]2c3ccc(-c4ccc(F)cc4)c(=O)n3C[C@@H]2[C@@H](CO)[C@@H]1C(=O)NC1CCC1	none (no result: GAA850 FXN act, MITF TRPM1 HTS, Wnt bcat act)
Oc1ccc(Cl)cc1C=Nc1ccc(Br)cc1	none (no result: Statin myotox sup, esBAF inh)
COc1ccc(NC(=S)N2CCC(c3ccccc3)C2)cc1 (configuration not stated)	esBAF inh inconclusive, MITF TRPM1 HTS 108.1, Wnt bcat act inconclusive
CO[C@H]1CN(C)C(=O)c2ccc(NC(=O)c3ccc(F)cc3)cc2OC[C@H](C)N(C(=O)CN(C)C)C[C@@H]1C	none (no result: GAA850 FXN act, MITF TRPM1 HTS, Wnt bcat act)
O=C(CN1C(=O)COc2ccccc21)NCCN1CCOCC1	none

Compound activity as filed in PubChem.
